# DT40 TDP1 CPT: qHTS for Inhibitors of human tyrosyl-DNA phosphodiesterase 1 (TDP1): qHTS in cells in presence of CPT | chicken DT40 Tdp1-/-;hTDP1 cells + 20 nM CPT, ATP luminescence, 48 h | Potency, µM (top dose mostly 46.2 µM), without a hit: at the top dose activity change, negative = growth inhibition, hits mostly inhibitors | hit rate 12% among 420,000; note: potency is the fitted concentration of half-maximal effect; nearly all actives have a fitted effect of over 55% in size
#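 Cell growth measured by CellTiter-Glo luminescence after a minimum 48 h, 37 C compound exposure with 20 nM CPT in Tdp1-knockout DT40 cells stably expressing hTDP1, seeded 400/well; qHTS titration format.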
# TDP1 inh: qHTS Assay for Inhibitors of Tyrosyl-DNA Phosphodiesterase (TDP1); recombinant TDP1, AlphaScreen DNA substrate cleavage; Potency, µM (titrated, usually from 130 µM), inactives show top-dose activity change, negative = inhibition, hits mostly inhibitors; hit rate 0.28% among 350,000; AID 485290, 2010; note: potency is the fitted concentration of half-maximal effect; nearly all actives have a fitted effect of over 40% in size
# Target sequence (Q9NUW8 whole entry, looked up): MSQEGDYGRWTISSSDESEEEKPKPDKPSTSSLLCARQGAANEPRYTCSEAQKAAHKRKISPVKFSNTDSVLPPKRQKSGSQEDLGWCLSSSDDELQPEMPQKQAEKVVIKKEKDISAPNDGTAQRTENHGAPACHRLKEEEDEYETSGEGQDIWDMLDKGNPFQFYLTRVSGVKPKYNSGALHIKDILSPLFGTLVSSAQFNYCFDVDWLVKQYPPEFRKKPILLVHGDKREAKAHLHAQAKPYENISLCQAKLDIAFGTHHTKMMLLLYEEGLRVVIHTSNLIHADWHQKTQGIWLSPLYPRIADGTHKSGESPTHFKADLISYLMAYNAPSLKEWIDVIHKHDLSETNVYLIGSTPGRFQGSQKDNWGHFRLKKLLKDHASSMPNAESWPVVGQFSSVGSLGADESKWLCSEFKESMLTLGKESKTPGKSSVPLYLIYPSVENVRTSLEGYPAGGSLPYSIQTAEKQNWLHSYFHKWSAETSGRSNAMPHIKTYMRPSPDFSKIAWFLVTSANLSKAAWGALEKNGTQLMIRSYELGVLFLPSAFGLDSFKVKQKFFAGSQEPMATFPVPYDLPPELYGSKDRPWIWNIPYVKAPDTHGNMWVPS
#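 E. coli-derived human Tdp1, 1 nM final. Cpd preinc 15 min RT; substrate 15 nM final, 5 min RT; AS bead mix 10 ug/ml final, 10 min RT. Signal loss = tyrosine-FITC cleavage. No-enzyme wells = max signal.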
# DT40 TDP1 no CPT: qHTS for Inhibitors of human tyrosyl-DNA phosphodiesterase 1 (TDP1): qHTS in cells in absence of CPT; DT40 Tdp1-/- hTDP1 cells, no CPT, ATP luminescence, 48 h; Potency, µM (titrated, usually from 46.2 µM), for inactives: at the top dose activity change, negative = growth inhibition, usual class: inhibitors; hit rate 15% among 420,000; AID 686978, 2013; note: potency is the fitted concentration of half-maximal effect; nearly all actives have a fitted effect of over 55% in size
#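 Growth of hTDP1-complemented DT40 Tdp1-knockout cells is measured by ATP luminescence after at least 48 hr compound exposure at 37 °C, with DMSO substituting for the 20 nM CPT used in the parallel screen.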
# CtBP-E1A blk: qHTS Assay for Inhibitors of the CtBP/E1A Interaction; hit rate 0.49% among 340,000; activity change, % (no concentration beside the values); AlphaScreen GST-E1A/His-CtBP binding, 1536-well; hits give low values; CtBP / adenovirus E1A interaction (AlphaScreen); in the data active = activity change below about -65%; inconclusive = mostly about -30% to -63%
#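 Steps: dispense buffer (Tris pH 8.0, NaCl 300 mM, TCEP 1 mM, BSA, Tween 20); add 5X protein mix (GST-E1A, His-CtBP, 125 nM each); pin 23 nL compound; 2 h at 37 °C, dark; add 5X beads (50 ug/mL); 1 h; read.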
# Six1-Eya2 inh: qHTS Assay for Inhibitors of the Six1/Eya2 Interaction | Homeobox protein SIX1 (Homo sapiens) + Protein phosphatase EYA2 (Homo sapiens), … | AlphaScreen GST-Six1/His-Eya2 binding, biochemical; hits give low values | activity change, % (test concentration not listed) | hit rate 0.56% among 360,000 | AID 651725, 2012; in the data active = activity change below about -65%; inconclusive = mostly about -30% to -63%
#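 Compounds are tested against tagged Six1 and Eya2 proteins bridged by glutathione donor and nickel acceptor beads; after a one-hour incubation at 37 °C without light, AlphaScreen emission is recorded.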
# IL1B secr inh: qHTS for Inhibitors of Inflammasome Signaling: IL-1-beta AlphaLISA Primary Screen. activity change, % at 57.5 µM. hit rate 4.7% among 360,000. THP-1 LPS/ATP IL-1B secretion, AlphaLISA, 16 h; hits give low values; in the data active = activity change below about -50%; inconclusive = mostly about -30% to -49%
#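 Secreted IL-1B measured by AlphaLISA bead assay after 16 h compound exposure of THP-1 cells; compounds (final up to 57.5 uM) added 1 h before LPS (250 ng/mL) and ATP (1.25 mM) stimulation; lower signal means less secretion.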
# Active calls of the source: *; i = inactive; ? = inconclusive; · = no result given; [ ] = remark or other dose. Only some compounds are listed: those with a hit (about 18% of all), similar ones and a draw of the others. Unless noted, calls come from the whole dose curve; as a rule, active = well fitted curve in the direction sought with a large enough effect; inconclusive = small, poorly fitted or top-dose-only effect, or another doubt; inactive = no such curve, though single readings can be large; an effect the other way counts as inactive or inconclusive. % is set by controls: 0 for no effect and ±100 for the full control effect.
SMILES,DT40 TDP1 CPT,TDP1 inh,DT40 TDP1 no CPT,CtBP-E1A blk,Six1-Eya2 inh,IL1B secr inh
S=C(Nc1cccc2ccccc12)NN1CCCCCC1,?,·,?,1,0,32
Cn1c(=O)c2c(nc(Br)n2CCSc2ncccn2)n(C)c1=O,-16%,0%,-19%,-1,-3,12
O=C(N/N=C/c1ccc(OC(=O)c2ccc(Br)cc2)cc1)c1ccncc1,11%,·,-15%,5,?,7
COc1cccc(C(=O)CC(=O)C(=O)Nc2ccc(C)cc2Cl)c1,?,·,?,-5,-3,31
O=C(c1cccn1-c1nnc(N2CCCC2)s1)N1CCN(c2ccc(Cl)cc2)CC1,21µM*,3%,23µM*,·,·,·
COc1ccc(NC(=O)NNC(=O)c2cc3occc3n2C)c(OC)c1,4%,12%,2%,·,-13,-19
CC(=O)N1CCSc2ccc(S(=O)(=O)Nc3cccc(C)c3)cc21,18µM*,1%,13µM*,-1,4,14
COc1cccc(NC(=O)Nc2ccccc2C(N)=O)c1,-29%,3%,-21%,2,1,-2
COc1cc(C)c2c(c1C=O)Oc1c(c(C)c(O)c3c1C(O)OC3=O)OC2=O (configuration not stated),25%[9.04 µM],·,?,-4,?,-13
COc1ccc(NC(=O)CSCc2ccc(C)cc2)cc1,?,5%,?,0,3,0
CCc1nc2ccc(C(=O)NCCOc3ccc(OC)cc3)cn2c1N(CCN(C)C)CC1CC1,?,·,?,-9,-8,?
O=[N+]([O-])c1cc(NS(=O)(=O)c2ccc(Cl)nc2)ccc1Cl,?,1%,16µM*,-2,3,-2
O=C(O)CCCNS(=O)(=O)c1ccc(NCc2ccccc2)c(C(=O)O)c1,2%,3%,9%,17,3,-7
COc1ccc(OCc2ccc(-c3nc(C#N)c(NC(C)c4ccccc4)o3)o2)cc1 (configuration not stated),-11%,-4%,-15%,·,·,·
CC(C)(C)c1ccc(C(=O)Nc2cccc(C(=O)N3CCOCC3)c2)cc1,15µM*,2%[56.1 µM],?,-14,-2,-5
CC(=Nc1ccccc1)C1=C(O)C(CC(C)C)NC1=O (configuration not stated),-12%,·,-3%,0,6,-23
O=C(NC1CC1)c1ccc(CSCc2ccc(Cl)cc2)o1,?,·,21µM*,-1,1,-15
CCCCNC(=O)C[C@@H]1C[C@@]2(C(=O)OCC)CCCC=C2N(Cc2ccc(Cl)cc2Cl)C1=O,21µM*,·,-92%,4,5,?
O=C(NC1CCCc2ccccc21)C1CCN(S(=O)(=O)c2cnc[nH]2)CC1 (configuration not stated),-10%,0%,-6%,-1,-1,-4
Cn1c(SCC(=O)Nc2sc3c(c2C#N)CCC3)nnc1C1COc2ccccc2O1 (configuration not stated),-25%,-6%,-18%,-5,-6,-5
COc1ccc(CNC(=O)C2CCN(C(=O)[C@@H]3Cc4ccccc4CN3)CC2)cc1,16µM*,2%,?,-8,4,-15
Cc1ccc(NC(=O)N2CCCC2C(=O)Nc2nnc(C(C)C)s2)cc1 (configuration not stated),12%,4%,0%,12,7,1
Cc1ccc(OCCN2C(=O)C(=O)c3cc(C)ccc32)cc1,0.92µM*,7%,?,-6,-2,120
CCC(=NCCc1c(C)[nH]c2ccc(C)cc12)C1=C(O)CC(c2ccccc2)CC1=O (configuration not stated),0.58µM*,7%,0.82µM*,5,-29,2
O=C(NCCn1cc(SCc2cccc(F)c2)c2ccccc21)c1cccc(C(F)(F)F)c1,?,8%,16µM*,·,·,·
SMILES,DT40 TDP1 CPT,TDP1 inh,DT40 TDP1 no CPT,CtBP-E1A blk,Six1-Eya2 inh,IL1B secr inh
CCCCCCCCCCCCCCCC(=O)NCC(=O)O,·,4%,·,·,·,·
CN(C)C(=O)c1cccc(-c2cnc3c(NC=O)cc(-c4ccc(N(C)C)cc4)cn23)c1,18µM*,·,?,-26,-20,0
O=C(c1ccc2c(=O)n3c(nc2c1)CCCCC3)N1CCCCC1,-29%,0%,9%,0,1,47
Cc1ccc(NC(=O)C2CCN(C(=O)c3ccccc3C)CC2)nc1,-1%,-4%,5%,4,2,17
O=C(Nc1cccc(C(F)(F)F)c1)C(=O)N1CCCCC1,5%,·,-6%,-12,-7,0
Cc1cc(C(=O)COc2ccc(C#N)cc2)c(C)n1-c1ccc2c(c1)OCO2,9.2µM*,6%,9.2µM*,-5,-14,-9
COc1ccc(-c2coc3c(C(=O)Nc4ccc(OC)nc4)cccc23)c(C)c1,18µM*,·,21µM*,0,-2,-17
CC(C)c1nc2c(c(=O)c3ccccc3n2C)c(=O)n1CCc1ccccc1,?,-1%,9.2µM*,-1,-4,·
CC1CCC(=NNC(=O)c2ccccc2-n2cccc2)CC1 (configuration not stated),?,-9%[0.505 µM],?,0,6,0
O=C(Cc1ccc(Cl)cc1)NCC(=O)N1CCCCC1,2%,8%,-12%,-6,17,1
Cc1nc2ccccc2c(=O)n1/N=C1\C(=O)N(C)c2ccccc21,·,-2%,·,·,·,·
O=C(NCCc1ccccc1)C1CCN(Cc2cccc3ccccc23)CC1,?,2%,?,4,-15,-51*
CCc1cc2c(C)ccc(C)c2nc1SCC(=O)Nc1c[nH]c(=O)[nH]c1=O,?,0%,12µM*,1,9,71
CCOC(=O)N1CCC(NC(=O)Cn2cccc2C(=O)c2ccccc2)CC1,-10%,4%,-9%,-1,4,16
C1=C(c2cn(-c3nc4ccccc4s3)nn2)CCCC1,?,·,?,6,11,64
CCOc1ccc(-n2cnc3sc4c(c3c2=O)CCCC4)cc1,?,·,?,14,0,-63*
